# The campaign covered roughly 310,000 compounds. About 14,000 (4.5%) showed an effect of 50% or more. Effects have a minus sign here. Shown is part of a subset that was picked to be rich in strong results.
# Target: human ether-à-go-go-related gene (hERG) potassium channel (human, UniProt Q12809)
# Test: primary screen, population patch clamp on CHO cells stably expressing hERG; higher = less effect of the substance
# 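Also: peak tail current of the secondary pulse compared with the same well before compound.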
# Sequence of human ether-à-go-go-related gene (hERG) potassium channel (Q12809 whole entry, looked up): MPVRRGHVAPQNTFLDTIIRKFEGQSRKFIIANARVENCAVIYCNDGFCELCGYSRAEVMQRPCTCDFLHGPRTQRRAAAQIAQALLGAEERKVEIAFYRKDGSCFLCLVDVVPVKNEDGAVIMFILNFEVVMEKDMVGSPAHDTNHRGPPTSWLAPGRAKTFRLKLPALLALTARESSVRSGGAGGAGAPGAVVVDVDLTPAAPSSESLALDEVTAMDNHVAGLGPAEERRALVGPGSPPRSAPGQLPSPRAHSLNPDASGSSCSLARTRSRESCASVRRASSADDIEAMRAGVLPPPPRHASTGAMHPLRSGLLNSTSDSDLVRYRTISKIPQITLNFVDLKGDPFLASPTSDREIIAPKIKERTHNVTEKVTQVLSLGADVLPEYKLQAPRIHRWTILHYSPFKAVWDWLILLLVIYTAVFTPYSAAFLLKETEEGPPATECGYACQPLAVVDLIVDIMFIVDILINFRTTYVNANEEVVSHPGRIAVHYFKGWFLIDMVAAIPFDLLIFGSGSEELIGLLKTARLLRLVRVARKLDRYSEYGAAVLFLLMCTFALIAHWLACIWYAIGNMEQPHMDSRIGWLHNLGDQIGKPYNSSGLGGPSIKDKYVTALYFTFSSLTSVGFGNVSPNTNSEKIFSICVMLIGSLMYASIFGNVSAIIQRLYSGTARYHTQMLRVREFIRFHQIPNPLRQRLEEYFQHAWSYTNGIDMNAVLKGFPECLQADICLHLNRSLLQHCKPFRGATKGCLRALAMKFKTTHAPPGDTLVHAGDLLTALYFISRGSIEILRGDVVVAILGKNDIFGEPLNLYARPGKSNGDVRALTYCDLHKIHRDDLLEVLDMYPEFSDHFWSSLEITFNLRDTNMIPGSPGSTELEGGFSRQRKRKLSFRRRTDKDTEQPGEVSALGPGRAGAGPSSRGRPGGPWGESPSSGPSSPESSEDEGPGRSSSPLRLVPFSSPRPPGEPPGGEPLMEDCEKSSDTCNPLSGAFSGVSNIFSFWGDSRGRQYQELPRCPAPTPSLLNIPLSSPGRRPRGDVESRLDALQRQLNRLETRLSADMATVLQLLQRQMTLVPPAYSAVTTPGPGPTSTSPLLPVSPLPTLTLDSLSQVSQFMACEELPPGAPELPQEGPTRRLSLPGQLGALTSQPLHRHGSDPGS
row,Structure (SMILES),"hERG current change (%, negative = inhibition) at 10uM [%]"
1,COc1ccccc1NC(=S)N1CCC(c2nc3cc(C)c(C)cc3[nH]2)CC1,-21
2,CCOC(=O)/C=C/c1ccc2c(c1)S(=O)(=O)N(Cc1ccc(OC)cc1)[C@H]2CC(=O)OCC,-18.2
3,Cc1c(CC(=O)N2CCN(C(=O)C3COc4ccccc4O3)CC2)c(=O)oc2c(O)c(O)ccc12 (stereo not shown),-0.208
4,CCN(Cc1ccccc1)S(=O)(=O)c1cc(C(=O)OC)n(C)c1,-32.9
5,COc1ccc(NC(=O)CN(C)CC(=O)NC2CCC(C)CC2)cc1 (stereo not shown),0.408
6,Cn1c(=O)c2c3c(sc2n2c(SCc4ccccc4)nnc12)CCCC3,-9.93
7,Cc1cccc(NC(=O)C2CCN(c3ncnc4c3nc3n4CCCCC3)CC2)n1,-29.5
8,COc1ccc(CCNCC(=O)Nc2ccc(OC(F)F)cc2)cc1,-75.8
9,O=C(COc1ccc(Cl)cc1)NCc1nnc2c3ccccc3c(-c3ccccc3)nn12,-66.9
10,CCSc1ccc([C@@H]2[C@H]3C(=O)N(C)C(=O)[C@H]3[C@]3(C(=O)OC)CCCCN23)cc1OC.O=C(O)C(F)(F)F,-8.41
11,CC1CN(Cc2ccccc2)c2nc3c(c(=O)n(CC(N)=O)c(=O)n3C)n2C1 (stereo not shown),14.5
12,O=C(Nc1cccc(S(=O)(=O)N2CCOCC2)c1)C1=NN(c2ccccc2)C(=O)CC1,-42.9
13,O=[N+]([O-])c1ccc(S(=O)(=O)NCC(c2cccnc2)N2CCc3ccccc3C2)cc1 (stereo not shown),-35.6
14,CCC(=O)c1c[nH]c(C(=O)NCCc2ccccn2)c1,3.31
15,CN(C)c1cc(C(F)(F)F)nc(-c2ccccn2)n1,-0.728
16,Cc1ccc(S(=O)(=O)Nc2ccc3c(c2)nc(CCN2CCN(c4ccccn4)CC2)n3C)cc1,-84.6
17,COc1ccc(NC(=O)C/C(C)=N/NC(=O)c2ccncc2)c([N+](=O)[O-])c1,-59.8
18,CCC(=O)Nc1cccc(C(=O)/C=C/c2cccs2)c1,-3.34
19,CC1CCN(C(=O)C(NS(=O)(=O)c2cccc3nsnc23)C(C)C)CC1 (stereo not shown),-5.48
20,CC(=O)Nc1ccc(Sc2ccccc2C(=O)O)c(C(=O)O)c1,19.4
21,CN(C)CCn1c2c(c(SCC(=O)Nc3ccccc3C(F)(F)F)nc1=O)CCCC2,-18.4
22,N#CC1(NC(=O)CSc2nnc(Nc3ccccc3F)s2)CCCC1,0.45

row,Structure (SMILES),"hERG current change (%, negative = inhibition) at 10uM [%]"
1,O=C(N/C(=C/c1ccc(Br)cc1)C(=O)N1CCCC1)c1ccccc1F,-71.5
2,COc1ccc(C(=O)C2CCCN(Cc3c(F)ccc(F)c3F)C2)c(OC)c1 (stereo not shown),-30.9
3,CSc1ccccc1NC(=O)N1CCCC(C(=O)c2ccc3c(c2)OCO3)C1 (stereo not shown),-39.8
4,Cl.Nc1nc(N2CCN(C/C=C/c3ccccc3)CC2)nc2ccccc12,-67.7
5,COc1ccc(S(=O)(=O)Cc2ccc(C(=O)N3CCN(c4cc(Cl)ccc4C)CC3)o2)cc1,9.01
6,CCC(C(=O)NCc1cccs1)n1nc(C)n2c(cc3occc32)c1=O (stereo not shown),0.0905
7,CCOc1ccc2c(CC)cc(=O)oc2c1OCC,-18.9
8,Cc1ccc(-n2c(N)c(C(=O)N3CCN(C)CC3)sc2=S)cc1,-30.4
9,Cc1cc(Cl)c(OCCCN(C)C)c(Br)c1.O=C(O)C(=O)O,-40.4
10,Cn1c(=O)c2c(nc(CN3CCc4ccccc4C3)n2Cc2ccc(F)cc2)n(C)c1=O,-26.5
11,CCc1ccc(NS(=O)(=O)c2c(C)noc2C)cc1,-10.3
12,O=C(NCC1CC1)c1cc(-c2ccccc2)nn1CC1CC(c2cccc([N+](=O)[O-])c2)=NO1 (stereo not shown),-60.8
13,COC(=O)CSc1nnc(CNS(=O)(=O)c2ccc(C)cc2)n1C,1.97
14,Cc1ccc(C2(C)NC(=O)N(CC(=O)N3CCN(S(=O)(=O)c4ccc(Cl)s4)CC3)C2=O)cc1 (stereo not shown),-58
15,COc1ccc(NC2c3ccccc3C(=O)N2c2ccccn2)cc1Cl (stereo not shown),-5.24
16,CCc1ccc2c(c1)cc(C)c1nnc(SCC(=O)Nc3cc(OC)c(OC)cc3C(=O)O)n12,5.98
17,COc1cc(OC)cc(C(=O)OCC(=O)Nc2ccc(F)cc2F)c1,4.34
18,CCOC(=O)C(C)Sc1nc2c(c(=O)[nH]c(=O)n2C)n1CCc1ccccc1 (stereo not shown),-49.8
19,COc1ccc2sc(N(CCN(C)C)C(=O)/C=C/c3cccs3)nc2c1.Cl,-33.2
20,CCN(CC(=O)Nc1cc(Cl)ccc1C)C(=O)CN1C(=O)NC2(CCCC2)C1=O,8.3
21,COC(=O)C1=C(C(=O)OC)C(c2cc(Br)ccc2O)c2sc(=O)[nH]c2S1 (stereo not shown),-47.6
22,CC1CCN(c2c(NCC3CCC(C(=O)NCCc4ccc(Cl)cc4)CC3)c(=O)c2=O)CC1 (stereo not shown),-3.81

row,Structure (SMILES),"hERG current change (%, negative = inhibition) at 10uM [%]"
1,CC(C)(C)Nc1c2ccccc2nc2ccccc12,-68.2
2,O=[N+]([O-])c1ccc(/C=C/c2ccc3ccccc3n2)cc1,5.95
3,CC(NC(=O)c1ccccc1SCC(=O)N1CCCC1)c1ccccc1 (stereo not shown),-26.1
4,COCCCNC(=O)C1CCN(c2ccc(N3CCOCC3)nn2)CC1,10.1
5,CCC(=O)Nc1cc2c3c(c1)CCC(=O)N3CCC2,1.44
6,CN1CCN(/N=C/c2cccc(Cl)c2Cl)CC1.Cl,6.09
7,CCN1CCN(c2ccc(S(=O)(=O)N3CCCCC3)cc2NC(=O)c2cccc(NC(C)=O)c2)CC1,-71.3
8,COc1ccccc1C(=O)NNC(=O)c1ccccc1Br,23
9,Cc1cc(C(=O)N2CCC(C)CC2)on1,1.18
10,O=C(O)C(NS(=O)(=O)c1cccc2nsnc12)c1ccccc1 (stereo not shown),16.1
11,Cl.c1ccc(CNc2nc(N3CCN(Cc4ccccc4)CC3)nc3ccccc23)cc1,-65.9
12,O=C1c2cccc3cccc(c23)C(=O)N1CC1CCN(S(=O)(=O)c2ccc(F)cc2)CC1,2.54
13,Cc1cc(C(=O)NC(C)c2ccccc2)c2cc(F)ccc2n1 (stereo not shown),3.06
14,COc1cc(C(=O)NC(=S)Nc2nccs2)cc(OC)c1OC,17.7
15,COc1cc(C=Nc2c(C)cc(C)cc2C)ccc1OC(C)=O,10.6
16,Nc1ccc(SCCN2C(=O)c3ccccc3C2=O)cc1,-1.22
17,CCOC(=O)c1sc2nc(SCC#N)n(CC3CCCO3)c(=O)c2c1C (stereo not shown),-13.5
18,COc1ccc(F)cc1C(=O)C1CCCN(Cc2ccc(Sc3nncn3C)o2)C1 (stereo not shown),12.6
19,COc1cccc(CN2CCC(n3nccc3NC(=O)CCCc3ccccc3)CC2)c1O,-75.9
20,O=C(c1cccc(-c2ccc(O)cc2)c1)N1CCN(c2ccc(F)cc2)CC1,23.3
21,CCC(C)[C@H]1CNC(=O)C(=O)N1CCCc1cc(OC)c(OC)c(OC)c1 (stereo partly shown),9.16
22,COc1cc([N+](=O)[O-])ccc1NC(=O)NCC1CCN(Cc2ccc(Cl)cc2)CC1,-60.9

row,Structure (SMILES),"hERG current change (%, negative = inhibition) at 10uM [%]"
1,Cc1ccc(C)c(-c2cc(C(=O)NN3CCOCC3)c3ccccc3n2)c1,-17.1
2,CSCC(=O)N1CCCC(N2CCN(c3cccc(C(F)(F)F)c3)CC2)C1 (stereo not shown),-48.1
3,C=C(C)CNC(=S)N/N=C(\C)c1ccc(-n2ccnc2)cc1,-37.7
4,O=C(NCCCCCCNC(=O)OCCO)OCCO,28.4
5,O=C(O)CCCCCNC(=O)c1ccccc1,8.89
6,COc1ccc(/C=C(/NC(=O)c2ccc(C)cc2)C(=O)NCc2ccncc2)cc1,-66.2
7,CC1CCN(C(=O)C(NS(=O)(=O)c2cccc3nsnc23)c2ccccc2)CC1 (stereo not shown),-69.5
8,Cc1ccc2sc(N(CCN(C)C)C(=O)c3ccc(S(=O)(=O)N4CC(C)OC(C)C4)cc3)nc2c1C.Cl (stereo not shown),1.87
9,CN(C1CCCCC1)S(=O)(=O)c1ccc2c(c1)c(=O)c(C(=O)NCCN1CCCC1)cn2C,-27.7
10,CC(=O)c1cc(C(c2csc(C(C)=O)c2)c2csc(C(C)=O)c2)cs1,-72.6
11,CC1CCCC(NC(=O)COC(=O)Cc2c[nH]c3ccccc23)C1C (stereo not shown),-14
12,Cc1cc(Cc2ccc([N+](=O)[O-])cc2)c(C)cn1,-57.8
13,Cc1ccc(-n2cc(CCCCCCCCC(=O)O)nn2)cc1,-12.3
14,Cc1cccc(-n2ncc3c(N4CC(C)CC(C)C4)ncnc32)c1 (stereo not shown),8
15,CN(CC(=O)NCc1ccncc1)S(=O)(=O)c1ccc(F)cc1,-0.77
16,N#Cc1ccc(CN2C(=O)NC3(CCCCCC3)C2=O)cc1,-32.2
17,CN(C)c1cc[n+](CC(=O)Nc2ccc(Cl)cc2)cc1.[Cl-],7.28
18,O=C(NNC1=NS(=O)(=O)c2ccccc21)c1cccc([N+](=O)[O-])c1,15
19,Fc1cccc(-c2cc3nc4c(c(NCc5ccco5)n3n2)CCCC4)c1,-33.2
20,CSC(=NC#N)N1CCN(c2ccc(Cl)cc2)CC1,-38.3
21,COc1ccc(C(CC(=O)Nc2cc(OC)cc(OC)c2)n2cccc2)cc1 (stereo not shown),2.58
22,O=C(CCN1C(=O)c2ccccc2C1=O)Nc1sc2c(c1C(=O)NCc1ccco1)CCCC2,-13.2

# From publication PMC4336329 (PLoS ONE, 2015)
